The list is not random: actives were taken first. Their share in the collection is about 2.4%.
NOD2-RIPK2 inh – NOD2-RIPK2 protein interaction inhibition; O43353; CHO BLA complementation NOD2-RIPK2, CCF4 ratio; inhibition, % at 4.98 µM; 360,000 tested, 0.38% active; in the data active = inhibition above about 21%;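 note: 0% = vehicle only and 100% = reference blocker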
TLR4 MyD88 comp – TLR4-MyD88 interaction inhibition in cells. HeLa CL3-4 TLR4/MyD88 BLA complementation, FRET ratio. O00206+Q99836. 200,000 tested, 0.18% active. AID 861. inhibition, % at 8.4 µM; in the data active = inhibition above about 25%;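 note: 0% = vehicle and 100% = reference inhibitor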
TLR9-MyD88 inh – blocks human TLR9 binding to MyD88. CHO BLA complementation TLR9-MyD88, CCF4 FRET ratio. inhibition, % at 4.98 µM. 340,000 tested, 0.21% active. AID 504734;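 active = inhibition above the mean over all tested compounds plus 3 SD, cut at about 21% in these data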;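 note: 0% = DMSO only wells and 100% = clavulanate BLA inhibitor control wells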
CRFBP-R2 block – blocks CRF-induced signaling of the CRF-BP/CRF-R2 complex | HEK293 CRF-R2/CRF-BP, CRF-induced calcium fluorescence | inhibition, % at 11.8 µM | 350,000 tested, 0.59% active;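 active = inhibition of the ligand-induced calcium signal above about 50% at the single tested concentration, limit read from the data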
HTR2A ag – activates the mouse 5-HT2A serotonin receptor. P35363. CHO-K1 mHTR2A beta-arrestin complementation, luminescence; percent of 30 µM serotonin response. activation, % at 7.6 µM. 360,000 tested, 0.66% active;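 active = activation above a run cutoff, the mean activation of all tested compounds plus 3 SD, cut at about 14% in these data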;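 note: 0% = plate median of compound wells and 100% = 30 µM serotonin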
ABHD5 PLIN5 PPI – inhibitors of human ABHD5-perilipin-5 interaction; Q00G26+Q8WTS1; Split G. princeps luciferase complementation, luminescence, 4 h; inhibition, % at 4 µM; 360,000 tested, 0.78% active; AID 602281;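 active = inhibition above the mean inhibition across every tested compound plus 3 SD, cut at about 22% in these data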;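 note: 0% = DMSO only wells and the 100% control is not disclosed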
Target sequence (Q00G26 whole entry, looked up): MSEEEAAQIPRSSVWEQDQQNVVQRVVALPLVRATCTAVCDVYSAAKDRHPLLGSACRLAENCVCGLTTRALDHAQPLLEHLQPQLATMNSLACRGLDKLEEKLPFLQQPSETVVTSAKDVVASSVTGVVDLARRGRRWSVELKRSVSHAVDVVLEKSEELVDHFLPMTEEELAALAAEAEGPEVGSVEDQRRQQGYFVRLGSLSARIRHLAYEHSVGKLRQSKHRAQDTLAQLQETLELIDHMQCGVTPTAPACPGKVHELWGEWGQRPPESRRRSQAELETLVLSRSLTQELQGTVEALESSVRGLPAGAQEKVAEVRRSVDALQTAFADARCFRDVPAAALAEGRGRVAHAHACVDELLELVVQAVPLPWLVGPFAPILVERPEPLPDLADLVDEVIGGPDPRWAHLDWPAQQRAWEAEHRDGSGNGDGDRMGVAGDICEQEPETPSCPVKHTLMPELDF
Target sequence (Q8WTS1 whole entry, looked up): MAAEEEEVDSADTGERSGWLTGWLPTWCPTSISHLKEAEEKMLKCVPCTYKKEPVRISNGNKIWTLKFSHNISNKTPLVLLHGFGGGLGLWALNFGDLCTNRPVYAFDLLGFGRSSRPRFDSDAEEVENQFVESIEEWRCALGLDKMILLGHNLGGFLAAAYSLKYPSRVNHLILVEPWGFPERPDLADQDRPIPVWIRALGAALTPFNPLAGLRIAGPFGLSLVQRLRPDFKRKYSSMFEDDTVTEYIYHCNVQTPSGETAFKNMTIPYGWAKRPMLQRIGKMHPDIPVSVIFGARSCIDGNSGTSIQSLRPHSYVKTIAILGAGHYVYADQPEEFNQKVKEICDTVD
TLR4-MyD88 conf – confirmation of human TLR4-MyD88 binding inhibitors. shares compounds with TLR4 MyD88 comp. HeLa CL3-4 BLA complementation, CCF4 FRET ratio. inhibition, % at 8.4 µM. 350 tested, 50% active;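 active = mean inhibition across three repeat runs above about 25% carried over from the earlier screen, limit read from the data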;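 note: plate controls were DMSO only for no effect and clavulanic acid blocking BLA at full dose for full effect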
BLA inh HeLa – beta-lactamase inhibition flagged in TLR4-MyD88 counter-screen. 350 tested, 63% active. inhibition, % at 8.4 µM. shares compounds with TLR4 MyD88 comp. HeLa BLA reporter, CCF4 FRET ratio. AID 1237;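 active = mean inhibition over three repeats above about 26% taken from the earlier screen, limit read from the data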;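 note: HeLa cells stably expressing beta-lactamase reporter as counterscreen for TLR4-MyD88 inhibitors; 0% = DMSO and 100% = clavulanic acid full inhibition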
TLR9-MyD88 conf – confirmation of human TLR9-MyD88 binding inhibitors; AID 540250; shares compounds with TLR9-MyD88 inh; CHO TLR9/MyD88 BLA complementation, CCF4 FRET ratio; 680 tested, 51% active; inhibition, % at 4.98 µM;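 active = mean inhibition across three repeats above about 21% taken from the earlier screen, limit read from the data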;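 note: blue over green emission ratio reports constitutive TLR9 MyD88 association via BLA complementation; 0% = DMSO vehicle wells and 100% = clavulanate BLA inhibitor wells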
BLA counter-1 – non-selective beta-lactamase inhibitors in TLR9-MyD88 counter-screen | shares compounds with TLR9-MyD88 inh | CHO-BLA cells, CCF4 FRET ratio, BLA reporter | inhibition, % at 4.98 µM | 680 tested, 7% active | AID 540251;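 active = mean inhibition above a 50% cutoff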;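 note: counterscreen of TLR9-MyD88 hits on CMV-driven BLA in CHO-K1 cells; 0% = DMSO alone and 100% = clavulanate blocking BLA; higher means less blue over green ratio so more BLA blockade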
TLR9 CHO cytotox – CHO cell toxicity counter-screen for TLR9-MyD88 inhibitors; TLR9-MyD88 CHO cells cytotoxicity, luminescence; AID 588336; shares compounds with TLR9-MyD88 inh; inhibition, % at 4.98 µM; 680 tested, 39% active; in the data active = inhibition above about 11%
MOR ag counter – OPRM1 agonism in mouse HTR2A counterscreen. shares compounds with HTR2A ag. U2OS OPRM1 beta-arrestin PathHunter, luminescence; DMSO 0%, DAMGO 9.3 µM 100%. activation, % at 9.3 µM. 2,300 tested, 5.3% active;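 active = mean activation above the mean of DMSO-only wells plus 3 SD, cut at about 0.5% in these data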
HTR2A ag conf – confirmation of mouse HTR2A serotonin receptor agonists | shares compounds with HTR2A ag | CHO-K1 PathHunter beta-arrestin recruitment, luminescence; DMSO 0%, 30 µM serotonin 100% | activation, % at 7.6 µM | 2,300 tested, 19% active | AID 624381;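 active = mean activation across triplicates above the hit threshold derived in the original primary screen, cut at about 15% in these data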
NOD2-RIPK2 conf – NOD2-RIPK2 interaction inhibition confirmed. inhibition, % at 4.98 µM. AID 624370. CHO cells, NOD2-RIPK2 BLA complementation, CCF4 FRET. shares compounds with NOD2-RIPK2 inh. 1,200 tested, 70% active;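 active = mean inhibition across replicates above a set limit taken from the earlier primary screen, cut at about 21% in these data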;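 note: 0% = DMSO-only wells and the high end = clavulanate BLA-blocked wells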
BLA counter-2 – hits BLA reporter in NOD2-RIPK2 inhibitor counterscreen; shares compounds with NOD2-RIPK2 inh; CHO BLA reporter, CCF4 FRET ratio; inhibition, % at 4.98 µM; 1,200 tested, 57% active;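 active = mean inhibition above the low-control mean inhibition plus three low-control SD, cut at about 11% in these data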;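 note: 0% = DMSO only wells and 100% = clavulanate high control wells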
* hit, by the source's call.

How did CC(=O)OCC1=C[C@@H]2OC(=O)C3=CO[C@@H](O[C@@H]4O[C@H](CO)[C@@H](O)[C@H](O)[C@H]4O)[C@H]1[C@@H]32 do in these assays?
NOD2-RIPK2 inh: 2; TLR9-MyD88 inh: -4; CRFBP-R2 block: 3; HTR2A ag: -1; ABHD5 PLIN5 PPI: -2

How did COc1ccc(CS(=O)(=O)/C(Cl)=C(/Cl)C(=O)Nc2ccc(OC)nc2)cc1 do in these assays?
NOD2-RIPK2 inh: 73*; TLR4 MyD88 comp: 25*; TLR9-MyD88 inh: 31*; CRFBP-R2 block: -9; HTR2A ag: -8; ABHD5 PLIN5 PPI: 41*; TLR4-MyD88 conf: 22; BLA inh HeLa: 14; TLR9-MyD88 conf: 32*; BLA counter-1: 24; TLR9 CHO cytotox: 100*

What do the screens show for `S=C(SSC(=S)N1CCOCC1)N1CCOCC1`?
NOD2-RIPK2 inh: -10; HTR2A ag: -4; ABHD5 PLIN5 PPI: 7

Results for CCCN1C(=O)/C(=C/c2ccc(N3CCCC3)c(C)c2)NC1=S ?
NOD2-RIPK2 inh: 35*; TLR4 MyD88 comp: 37*; TLR9-MyD88 inh: 35*; CRFBP-R2 block: -444; HTR2A ag: 17*; ABHD5 PLIN5 PPI: 4; TLR4-MyD88 conf: 37*; BLA inh HeLa: 69*; TLR9-MyD88 conf: 26*; BLA counter-1: 28; TLR9 CHO cytotox: 2; MOR ag counter: 0; HTR2A ag conf: 9; NOD2-RIPK2 conf: 49*; BLA counter-2: 55*

Results for Cc1ccc(NC2=Nc3ccccc3N3C2=Nc2c(c(C)nn2-c2ccccc2)C3c2ccc(O)c(O)c2)cc1 (stereo not drawn) ?
NOD2-RIPK2 inh: 66*; TLR4 MyD88 comp: 51*; TLR9-MyD88 inh: 66*; CRFBP-R2 block: -23; HTR2A ag: 1; ABHD5 PLIN5 PPI: 4; TLR4-MyD88 conf: 53*; BLA inh HeLa: 84*; TLR9-MyD88 conf: 59*; BLA counter-1: 66*; TLR9 CHO cytotox: 4; NOD2-RIPK2 conf: 74*; BLA counter-2: 81*

What do the screens show for `COC(=O)c1cc(Cl)ccc1NCC(N)c1ccccc1` (stereo not drawn)?
NOD2-RIPK2 inh: 1; HTR2A ag: 5; ABHD5 PLIN5 PPI: -2
